# Screening results from PubChem.
# An excerpt weighted towards active compounds, which were near 2.2% of everything screened.
# LGR2 inh = inhibitors of bursicon-induced LGR2 CRE-luciferase signal, primary screen, cell-based, HEK293, CRE-luciferase reporter, bursicon stimulation. Drosophila bursicon receptor LGR2 (rickets). bursicon-stimulated, 4 h. inhibition, % at 9.99 µM. 0.35% of 380,000 active. AID 720647, 2013;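 active = drop in luminescence signal, shown as inhibition above about 50% in the replicate tests, limit read from the data, passing the limit was not always enough; inconclusive = probably only some replicates passing the limit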;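 also: agonist challenge used bursicon conditioned medium at about half maximal strength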
# PAX8 inh HTS = inhibitors of PAX8-driven TPO luciferase reporter, primary screen, RMG-I cells, single concentration; inhibition, % at 12.6 µM; SteadyGlo, 24 h; 1.2% of 360,000 active;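 active = mean replicate inhibition at least 60% with every replicate also reaching 60%; inconclusive = only one of the two criteria is met; inactive = mean below 60% and not all replicates reaching 60%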;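 also: luciferase light reporting Pax8 driven TPO promoter activity; plate controls were median of neutral control wells for no effect and mitoxantrone controls for full effect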
# EWS-Fli inh = EWS/Fli-driven NR0B1 reporter inhibitors, primary screen, A673 cells, NR0B1 luciferase, luminescence, MLPCN library. AID 651661, 2012. viability-normalised. 0.67% of 350,000 active. inhibition, % at 12.6 µM;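 active = mean inhibition of at least 50% after viability correction, with every replicate also passing that limit; inconclusive = mean reaches 50% but only one of two replicates passes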;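 also: firefly luciferase signal divided by Alamar Blue viability fluorescence both relative to DMSO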
# Shn3 3UTR inh = reduction of Shn3 3'UTR firefly luciferase signal, primary screen, Schnurri-3 inhibitor project, cell-based, Clone20 osteoblasts, set 2; Clone20 osteoblast Shn3 3'UTR firefly luciferase, 24 h; 0.52% of 360,000 active; AID 588674, 2011; inhibition, % at 12.5 µM;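 active = mean inhibition of at least 75% with every replicate also reaching 75%; inconclusive = mean inhibition at least 75% but some replicate below; inactive = mean inhibition below 75%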;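 also: 0% = median of neutral control wells and 100% = pilot-screen positive control compound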
# TRPM1 prom inh = inhibitors of MITF-dependent TRPM1 promoter reporter, primary screen, cell-based, SK-MEL-5, single point, luciferase; SK-MEL-5 TRPM1 promoter luciferase, 24 h; 0.83% of 330,000 active; inhibition, % at 12.5 µM;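 active = mean inhibition across replicates of 60% or more, whatever share of single replicates reaches that level; inconclusive = some that reach 60%, reason not given; inactive = mean inhibition across replicates below 60%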
# EBV LMP1 NFkB = EBV LMP1-driven NF-kappaB luciferase reporter inhibitors, primary screen, cell-based, luminescence, single point; LMP1-induced NF-kappaB luciferase reporter cells; 0.69% of 350,000 active; inhibition, % at 12.5 µM; in the data active = inhibition above about 41%; inconclusive = no clear call, values can overlap the other calls;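 also: 0% = neutral control wells and 100% = reference inhibitor control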
# Numbers without * were called inactive; ? = inconclusive; . = no result given.
SMILES,LGR2 inh,PAX8 inh HTS,EWS-Fli inh,Shn3 3UTR inh,TRPM1 prom inh,EBV LMP1 NFkB
O=C(Nc1ccc(N2CCOCC2)cc1)c1ccncc1,.,.,.,-16,-9,3
CCOC(=O)c1csc(NC(=O)c2cc3ccccc3o2)n1,-54,-45,59*,.,-47,-15
CC(C)CCCCCCNC(=S)Nc1ccc(S(=O)(=O)N2CCOCC2)cc1,51*,59,13,68,1,-7
Cc1ccccc1NC(=O)CSc1nc2ccccc2c(=O)n1C,10,17,14,87*,21,5
COc1ccc(NC(=O)C(=O)NCCC2CCCCN2S(=O)(=O)c2ccccc2)cc1 (stereo unspecified),-1,41,52*,-37,30,1
O=C(NC[C@H]1CC[C@@H]2[C@@H](CN2C(=O)CN2CCOCC2)O1)NC1CCCCC1,.,-19,0,.,.,.
CN(CCNC(=O)C1CCN(S(=O)(=O)N2CCOCC2)CC1)CCc1ccccc1,0,.,.,4,-2,41*
Cc1ccc(-c2ccc(/C=N/c3ncn[nH]3)o2)cc1Cl,22,.,.,-3,6,59*
COc1ccc(NC(=O)Nc2ccc3c(c2)[C@@H]2C[C@H](CC(=O)N4CCc5ccccc5C4)O[C@@H](CO)[C@@H]2O3)cc1,1,-21,-2,.,.,.
C=C1C(=O)[C@]23C[C@H]1CCC2[C@@]1(C)C(C[C@@H]3O)[C@](C)(C(=O)OC)CC[C@@H]1OC(C)=O (stereo partly specified),92*,108*,53*,98*,.,.
O=C1[C@@H](Oc2ccccc2)[C@@H](c2ccccc2)N1c1ccccc1,-11,-1,6,-5,-15,1
CCc1ccc(-c2cc3c(=O)n(CC(=O)NCCCN4CCC(Cc5ccccc5)CC4)nc(C)n3n2)cc1,9,-4,3,79,96*,-13
c1csc(CCNc2ncnc3sc4c(c23)CCC4)c1,.,39,17,88*,10,5
CN(C)C(=O)C[C@H]1C[C@H]2c3cc(NC(=O)NC4CCCCC4)ccc3O[C@H]2[C@@H](CO)O1,-9,-13,3,.,.,.
COc1ccc(NC(=O)Nc2ccc3c(c2)[C@@H]2C[C@@H](CC(=O)N4CCc5ccccc5C4)O[C@H](CO)[C@@H]2O3)cc1,5,71*,-6,.,.,.
COc1ccc(S(=O)(=O)/N=C2\C=C(Nc3ccc(O)cc3)C(=O)c3ccccc32)cc1,101*,108*,52*,97*,99*,74*
COc1cc(/C=C/C(=O)c2ccc3c(c2)OCCO3)cc(Br)c1OCC(=O)N(C)C,60*,7,61*,92*,93*,28
O=C(NNc1nc2ccccc2s1)Nc1ccc(F)cc1,-82,-82,-83,-58,-67,-8
N#C[C@H]1[C@@H](c2ccc(-c3cccc(F)c3)cc2)[C@H](CO)N1C(=O)NC1CCCCC1,7,.,0,.,.,.
COCc1cc(CN2CCCC2)c(O)c2ncccc12,4,.,.,41,27,13
Cc1cc(C)cc(NC(=O)/C=C/c2ccc([N+](=O)[O-])s2)c1,-18,-5,26,-17,11,-110
CCC(=O)N1[C@@H](CO)[C@H](c2ccccc2)C12CN(C(=O)c1ccc(F)cc1)C2,12,-7,-10,.,.,.
C[C@@H]1CCCCO[C@H](CN(C)S(=O)(=O)c2ccc(F)cc2)[C@H](C)CN([C@@H](C)CO)C(=O)c2cc(NS(=O)(=O)c3ccc(Cl)cc3)ccc2O1,10,81*,8,.,.,.
COc1ccccc1-c1ccc([C@@H]2[C@H](CO)N(C(=O)C3CC3)C23CN(C(C)=O)C3)cc1,-10,4,-3,.,.,.
O=C(CN1CCCCC1)NC(=O)NC1CCCC1,.,-45,-12,-6,-13,-6
SMILES,LGR2 inh,PAX8 inh HTS,EWS-Fli inh,Shn3 3UTR inh,TRPM1 prom inh,EBV LMP1 NFkB
CCn1c(SCC(=O)N2CCN(c3ccccc3)CC2)nc2c(c1=O)SC(C)C2 (stereo unspecified),4,22,-3,9,9,17
CC(C)CC#Cc1ccc2c(c1)O[C@H](CN(C)S(=O)(=O)c1ccc(F)cc1)[C@H](C)CN([C@H](C)CO)S2(=O)=O,16,99*,25,.,.,.
CC(C)COCc1ccc(O)c2ncccc12,23,72*,20,72,63*,8
CC(C)NC(=O)Nc1ccc2c(c1)CC(=O)N([C@H](C)CO)C[C@H](C)[C@@H](CN(C)C)O2,17,-1,.,.,.,.
CN1C(=O)c2cc(NS(=O)(=O)c3ccc(F)cc3)ccc2OC[C@@H]2O[C@@H](CC(=O)O)CC[C@@H]21,-8,-1,8,.,.,.
CCCCCc1ccc(OCCCC[n+]2ccccc2)c(CCCCC)c1,.,.,.,90*,87*,55*
Cn1cnc(S(=O)(=O)N2CC[C@@H]3[C@@H](CO)Nc4ccc(-c5ccccc5F)cc4[C@@H]32)c1,-16,-11,10,.,.,.
CO[C@@H]1CN(C)C(=O)c2ccc(NC(=O)Nc3ccccc3Cl)cc2OC[C@@H](C)N(Cc2ccccc2C(=O)O)C[C@H]1C,23,-7,10,.,.,.
CC(=O)NC(CCS(C)(=O)=O)C(=O)Nc1ccc(Cl)c(Cl)c1 (stereo unspecified),6,-3,7,-13,12,55*
O=C(C#Cc1ccccc1)c1cccc([N+](=O)[O-])c1,-7,.,67*,93*,102*,39
C[C@@H]1CN([C@@H](C)CO)C(=O)c2cc(/C=C/c3ccccc3)cnc2O[C@@H]1CN(C)C(=O)Nc1ccc(C(F)(F)F)cc1,22,.,52*,.,.,.
COc1ccc(CN2C[C@@H](C)[C@H](OC)CN(C)C(=O)c3ccc(NC(C)=O)cc3OC[C@H]2C)cc1,.,4,-2,.,.,.
CO[C@@H]1CN(C)C(=O)c2cc(NS(C)(=O)=O)ccc2OC[C@H](C)N(S(C)(=O)=O)C[C@@H]1C,4,-10,5,.,.,.
C[C@@H]1CCCCO[C@@H](CN(C)CC2CCCCC2)[C@H](C)CN([C@@H](C)CO)C(=O)c2cc(NC(=O)NC3CCCCC3)ccc2O1,10,2,11,.,.,.
CCOC(=O)c1cnc(-n2nc(C)cc2C)nc1NCCc1ccccc1,.,.,.,46,-3,19
O=C(Cn1ccc(C(F)(F)F)n1)Nc1cccc(S(=O)(=O)N2CCCCC2)c1,9,-4,0,11,3,53*
COc1ccc(C(=O)/C=C/C(=O)N(CC(=O)NC2CCCCC2)Cc2cccs2)c(O)c1,.,60,64*,93*,105*,59*
CC(C)(C)C(=O)Cn1ncc(Br)c(Br)c1=O,103*,32,28,89*,93*,61*
Cc1ccc(-n2ncc(C(=O)Nc3cc(Cl)cc(Cl)c3)c2C2CCNCC2)cc1C,33,57,62*,5,85*,-11
C/C(=N\NC(=S)Nc1ccc(C)cc1)c1cccc(N)c1,22,-3,-6,5,-16,6
O=C(c1ccccc1)C1OC1C(=O)c1ccccc1 (stereo unspecified),7,72*,1,-12,36,29
Cc1ccc(S(=O)(=O)Nc2ccc3c(c2)C(=O)N([C@H](C)CO)C[C@H](C)[C@@H](CN(C)Cc2ccc(Cl)c(Cl)c2)OCCCC[C@H](C)O3)cc1,7,66*,-2,.,.,.
